HPGD inh: inhibitors of human 15-hydroxyprostaglandin dehydrogenase (HPGD). P15428. 4.3% of 150,000 active. purified HPGD, NADH fluorescence kinetic, PGE2 substrate. Potency, µM, inactives show at the highest dose activity change, negative = inhibition, actives largely listed as inhibitors; active = well fitted inhibition curve with a large enough effect, not every such curve was filed as active; inconclusive = small, poorly fitted or top-dose-only effect, or another doubt; inactive = no such curve, though single readings can be large or run the other way; note: potency is the fitted concentration of half-maximal effect; % is set by controls: 0 for no effect and ±100 for the full control effect
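NADH formation kinetics: reaction with 30 uM PGE2 and 1 mM NAD+ (final), 20 nM enzyme, Tris-HCl pH 8 with Tween 20, after 15 min compound preincubation at room temperature. Fluorescence change, last versus first of five reads.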
ALDH1A1 block: blocks purified human ALDH1A1 activity; 7.3% of 220,000 active; Potency, µM (titrated, usually from 75.3 µM), for the others: top-dose activity, negative = inhibition, usual class: inhibitors; P00352; Purified ALDH1A1, NADH fluorescence, propionaldehyde substrate; active = well fitted inhibition curve with a large enough effect, not every such curve was filed as active; inconclusive = small, poorly fitted or top-dose-only effect, or another doubt; inactive = no such curve, though single readings can be large or run the other way;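 note: potency is the fitted concentration of half-maximal effect; plate controls were no enzyme wells and a reference inhibitor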
Target sequence (P00352 whole entry, looked up): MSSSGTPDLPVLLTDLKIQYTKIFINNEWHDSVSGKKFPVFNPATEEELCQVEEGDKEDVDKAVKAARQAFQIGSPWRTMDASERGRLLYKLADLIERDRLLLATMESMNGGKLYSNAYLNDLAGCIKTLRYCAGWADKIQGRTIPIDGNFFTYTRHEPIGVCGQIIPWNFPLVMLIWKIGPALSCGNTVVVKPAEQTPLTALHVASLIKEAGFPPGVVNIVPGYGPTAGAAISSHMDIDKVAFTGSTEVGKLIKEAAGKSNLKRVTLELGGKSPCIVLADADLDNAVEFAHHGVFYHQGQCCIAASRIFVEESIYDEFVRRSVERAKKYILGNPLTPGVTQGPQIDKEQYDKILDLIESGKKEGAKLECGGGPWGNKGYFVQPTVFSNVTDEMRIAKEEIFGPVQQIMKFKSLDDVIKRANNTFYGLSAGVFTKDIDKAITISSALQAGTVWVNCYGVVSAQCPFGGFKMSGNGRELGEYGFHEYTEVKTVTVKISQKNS
HTT ATP protect: cytoprotection in Huntington HTT-Q103 PC12 cell model. Potency, µM (series often up to 56.4 µM), inactives show cytoprotection (ATP increase), usual class: activators. PC12 HTT-Q103 induced, cytoprotection, ATP luminescence, 40 h. 0.14% of 230,000 active; note: potency is the fitted concentration of half-maximal effect; % of control where 0% means no effect; nearly all actives have a fitted effect of over 45% in size
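Compounds added alongside 100 nM tebufenozide, which induces toxic Q103 huntingtin exon 1-GFP in stable PC12 cells; surviving cells quantified by luminescent ATP measurement. Medium: phenol red-free DMEM, 5% equine and 5% calf serum.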
IMPase Li inh: IMPase inhibition in cells with lithium potentiation; CHO-M1 cells, IP1 TR-FRET (IP-One), carbachol + lithium; Potency, µM (titrated, usually from 59.4 µM), without a hit: top-dose activity, negative = IMPase inhibition, actives largely listed as inhibitors; 0.35% of 210,000 active;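 note: IP1 builds up when IMPase is blocked and the TR-FRET signal falls; potency is the fitted concentration of half-maximal effect; plate controls were basal vehicle for no effect and high inhibitor control for full effect; nearly all actives have a fitted effect of over 50% in size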
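Readout is a homogeneous TR-FRET IP1 immunoassay (Ex 320, Em 665 and 620), where raised cytosolic IP1 lowers signal. Cells were CHO-M1 treated 30 min at 37C with test compounds plus a little lithium; AC50 values came from Hill-equation fitting.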
HttQ103 aggreg: inhibitors of mutant huntingtin aggregate formation in PC12 cells | 1.1% of 220,000 active | PC12 HttQ103-GFP aggregates, Acumen cytometry, 40 h | Potency, µM (series often up to 46.1 µM), inactives show at the top dose activity change, negative = inhibition, hits mostly inhibitors; note: potency is the fitted concentration of half-maximal effect; % is set by controls: 0 for no effect and ±100 for the full control effect; nearly all actives have a fitted effect of over 60% in size
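Multiplexed with ATP-based cell death, this channel scores GFP aggregates in PC12 cells expressing inducible HTTex1-Q103-GFP. Induction used 100 nM tebufenozide; compounds were tested in concentration series.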
IMPase cell inh: membrane-permeable compound that blocks inositol monophosphatase; P97697; CHO-M1 cells, IP1 accumulation, HTRF TR-FRET ratio; inhibition (IP1 accumulation), % at 46.1 µM; 120,000 tested, under 10 active; active = well fitted curve in the direction sought with a large enough effect in the signal ratio, not every such curve was filed as active; inconclusive = small, poorly fitted or top-dose-only effect, or a change in a side signal; inactive = no such curve, though single readings can be large or run the other way; the % refers to the signal ratio;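 note: cells stimulated with carbachol in lithium chloride buffer; plate controls were DMSO basal wells for no effect and reference inhibitor wells for full effect; higher means more IMPase inhibition seen as more IP1 and lower FRET ratio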
Target sequence (P97697 whole entry, looked up): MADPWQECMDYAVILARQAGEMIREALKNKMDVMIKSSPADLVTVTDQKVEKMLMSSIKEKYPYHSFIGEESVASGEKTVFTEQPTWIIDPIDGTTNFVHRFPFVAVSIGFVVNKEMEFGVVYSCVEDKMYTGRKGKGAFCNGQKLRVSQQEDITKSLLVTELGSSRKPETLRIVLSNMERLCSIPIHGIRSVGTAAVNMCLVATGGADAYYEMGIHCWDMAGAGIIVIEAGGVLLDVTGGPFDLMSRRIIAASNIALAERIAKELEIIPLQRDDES
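Carbachol-driven Gq signalling in CHO-M1 cells (2000/well) generates IP1. Compounds that block IMPase raise IP1 and so reduce the FRET signal from Eu-anti-IP1 and d2-IP1 after a 10 min room-temperature lysis.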
* hit, by the source's call; [ ] = dose if it differs, or a comment. A selection: hits, their analogues and other compounds. The true share with any hit is near 9.4%. Unless noted, calls come from the whole dose curve; as a rule, active = well fitted curve in the direction sought with a large enough effect; inconclusive = small, poorly fitted or top-dose-only effect, or another doubt; inactive = no such curve, though single readings can be large; an effect the other way counts as inactive or inconclusive.

What do the screens show for `Cn1c(=O)[nH]c(=O)c2c1nc(Sc1nc3ccccc3s1)n2Cc1ccccc1`?
HPGD inh: -4%; ALDH1A1 block: 16µM*; HTT ATP protect: -28%; IMPase Li inh: 37%[38.3 µM]; HttQ103 aggreg: -18%; IMPase cell inh: 5

Results for CC(=O)[O][Al][O]C(C)=O ?
HTT ATP protect: -14%; HttQ103 aggreg: -2%

How did CC1(C)CC(=O)C(C(C2=C(O)CC(C)(C)CC2=O)c2cccnc2)C(=O)C1 (stereo not drawn) do in these assays?
HPGD inh: -7%; ALDH1A1 block: 14µM*; HTT ATP protect: -8%[10 µM]; IMPase Li inh: -12%[38.3 µM]; HttQ103 aggreg: 2%; IMPase cell inh: -9

What do the screens show for `Cc1ccc(OCc2n[nH]c(=S)n2C2CCCCC2)cc1`?
HPGD inh: 14µM*; ALDH1A1 block: 14µM*; HTT ATP protect: -1%; IMPase Li inh: 23%[38.3 µM]; HttQ103 aggreg: -16%; IMPase cell inh: -4

How did N#Cc1cccc(CS(=O)(=O)c2ccccc2)c1 do in these assays?
HPGD inh: -8%; ALDH1A1 block: 4%; HTT ATP protect: -60%; IMPase Li inh: 2%

How did O=C(Nc1ccc(N2CCN(C(=O)c3cccs3)CC2)c(Cl)c1)c1ccco1 do in these assays?
HPGD inh: -5%; ALDH1A1 block: 28µM*; HTT ATP protect: -1%[10 µM]; IMPase Li inh: 26%[38.3 µM]; HttQ103 aggreg: -26%; IMPase cell inh: -1

Results for O=C(CSC1=NS(=O)(=O)c2ccccc21)Nc1ccccc1 ?
HPGD inh: 16µM*; ALDH1A1 block: 0.56µM*; HTT ATP protect: 1%; IMPase Li inh: 8%[38.3 µM]; HttQ103 aggreg: 16%; IMPase cell inh: 0

How did N#Cc1cccc(-c2cncnc2NCc2ccccc2)c1 do in these assays?
ALDH1A1 block: 9%; HTT ATP protect: -8%; IMPase Li inh: -6%

What do the screens show for `COc1ccc(OC)c(NC(=O)c2ccc3nc(-c4ccccc4)c(-c4ccccc4)nc3c2)c1`?
HPGD inh: -11%; ALDH1A1 block: 10µM*; HTT ATP protect: 3%[10 µM]; IMPase Li inh: -1%; HttQ103 aggreg: -5%; IMPase cell inh: 6

How did C=CCN(c1ccc(C(=O)NC(C)C)cc1)S(C)(=O)=O do in these assays?
HPGD inh: -15%; ALDH1A1 block: 2%; HTT ATP protect: -37%; IMPase Li inh: 36%[38.3 µM]; HttQ103 aggreg: 4%; IMPase cell inh: 5

How did O=C(Cc1ccc2c(c1)OCCO2)c1c(O)cc(O)cc1O do in these assays?
HPGD inh: 20µM*; ALDH1A1 block: inconclusive; HTT ATP protect: -3%; IMPase Li inh: 16%[38.3 µM]; HttQ103 aggreg: inconclusive; IMPase cell inh: 5

How did COc1cccc(/C=N/NC(=O)c2ccc([N+](=O)[O-])cc2Cl)c1O do in these assays?
HPGD inh: -11%; ALDH1A1 block: 2%; HTT ATP protect: -79%[10 µM]; IMPase Li inh: 3%; HttQ103 aggreg: 7.1µM*

How did CN(C)c1ccc2nc3c(C(=O)O)cc(=O)c(O)c-3oc2c1 do in these assays?
HPGD inh: -26%; ALDH1A1 block: 3%[13.5 µM]; HTT ATP protect: -5%[10 µM]; IMPase Li inh: 73%

How did COCCNc1ncnc2ccc(-c3ccccc3C(F)(F)F)cc12 do in these assays?
ALDH1A1 block: inconclusive; HTT ATP protect: -46%; IMPase Li inh: 33%

What do the screens show for `COC(=O)c1cc(S(=O)(=O)Nc2cc(S(=O)(=O)N(C)C)ccc2C)oc1C`?
ALDH1A1 block: -9%; HTT ATP protect: -6%[10 µM]; HttQ103 aggreg: -2%[9.22 µM]

What do the screens show for `CN(Cc1nc(-c2cccnc2)no1)S(=O)(=O)c1ccccc1`?
HPGD inh: -11%; ALDH1A1 block: inconclusive; HTT ATP protect: -25%[10 µM]; IMPase Li inh: -11%[38.3 µM]; HttQ103 aggreg: 4%; IMPase cell inh: -4

How did CSc1ccc(S(=O)(=O)N(CC(=O)NN=C2CCN(C)CC2)c2ccc(C)cc2)cc1 do in these assays?
ALDH1A1 block: 5µM*; HTT ATP protect: -52%; IMPase Li inh: -5%; HttQ103 aggreg: -10%

What do the screens show for `C=CCn1c(=O)/c(=C/c2ccc(Cl)cc2)s/c1=C(/C#N)c1nnc2n1CCCCC2`?
HPGD inh: 25µM*; ALDH1A1 block: inconclusive; HTT ATP protect: -25%; IMPase Li inh: 46%[38.3 µM]; HttQ103 aggreg: 4%; IMPase cell inh: 5

Results for C=CCN1C(=O)/C(=c2\sc3nc(=O)c(Cc4ccc(OC)c(OC)c4)nn3c2=O)c2ccccc21 ?
ALDH1A1 block: 3.2µM*; HTT ATP protect: 32%[10 µM]; HttQ103 aggreg: 1%[9.22 µM]

How did O=C(NCC1CCCO1)c1ccc2nc(N3CCCCC3)sc2c1 (stereo not drawn) do in these assays?
HPGD inh: inconclusive; ALDH1A1 block: inconclusive; HTT ATP protect: -21%; IMPase Li inh: 11%; HttQ103 aggreg: 11%; IMPase cell inh: 1

What do the screens show for `O=S(=O)(c1ccc(NC(=S)NN=C(Cc2ccccc2)Cc2ccccc2)cc1)N1CCOCC1`?
ALDH1A1 block: 18µM*; HTT ATP protect: 38%[10 µM]; IMPase Li inh: 13%; HttQ103 aggreg: 20%[9.22 µM]

What do the screens show for `O=C(C[n+]1cnn(CC(=O)c2ccc(Cl)cc2Cl)c1)c1ccc([N+](=O)[O-])cc1`?
HPGD inh: 0%; ALDH1A1 block: 20µM*; HTT ATP protect: -3%[1.9 µM]; IMPase Li inh: 2%; HttQ103 aggreg: 4%; IMPase cell inh: 6

What do the screens show for `CC[C@@H](C)CN1C(=O)N[C@@H](c2ccccc2)C(C(=O)OC)=C1C`?
HPGD inh: -1%; ALDH1A1 block: 11%[13.5 µM]; HTT ATP protect: 6%[10 µM]; IMPase Li inh: -3%

Results for Oc1ccc(/C=N/NC(=S)Nc2cccnc2)c(O)c1O ?
HTT ATP protect: 17%[10 µM]; HttQ103 aggreg: inconclusive

What do the screens show for `N#Cc1cc(-c2ccc(Cl)cc2)cnc1Sc1ccc(F)cc1`?
HPGD inh: inconclusive; ALDH1A1 block: inconclusive; HTT ATP protect: -19%; IMPase Li inh: 25µM*; HttQ103 aggreg: 4%; IMPase cell inh: 0

What do the screens show for `Cc1ccc(C(=O)NC(=S)NNC(=O)CC#N)cc1`?
ALDH1A1 block: 0%; IMPase Li inh: 7%

What do the screens show for `CCOc1ccc(C2NC(=O)c3ccccc3O2)cc1` (stereo not drawn)?
HPGD inh: -14%; ALDH1A1 block: 22µM*; HTT ATP protect: -4%; IMPase Li inh: -8%[38.3 µM]; HttQ103 aggreg: -7%; IMPase cell inh: 3

What do the screens show for `O=C(OCC1OC(OC(=O)c2cc(O)c(O)c(OC(=O)c3cc(O)c(O)c(O)c3)c2)[C@@H](OC(=O)c2cc(O)c(O)c(OC(=O)c3cc(O)c(O)c(O)c3)c2)C(OC(=O)c2cc(O)c(O)c(OC(=O)c3cc(O)c(O)c(O)c3)c2)C1OC(=O)c1cc(O)c(O)c(OC(=O)c2cc(O)c(O)c(O)c2)c1)c1cc(O)c(O)c(OC(=O)c2cc(O)c(O)c(O)c2)c1` (stereo partly drawn)?
HPGD inh: 3.2µM*; ALDH1A1 block: inconclusive; HTT ATP protect: -69%; IMPase Li inh: inconclusive; HttQ103 aggreg: 11%

Compound activity (PubChem)
